Results taken from PubChem BioAssay.
Active and inactive are the calls of the source.

Experiments:
[1] = target: Albumin (Bos taurus) (UniProt P02769); test: compounds binding labelled BSA control protein – biochemical, small-molecule microarray, Alexa647 label, 635/667 nm fluorescence, artefact control for SMM control protein annotation, profiling panel (AID 1118); conditions: BSA-A647 binding, fluorescence 635 nm, higher = more signal;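 note: score merges 667 nm emission intensity and signal-to-noise per printed compound spot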
[2] = probe aXIP binding to arrayed compounds – biochemical, NeuroSMM set, 635/667 nm fluorescence, primary screen (AID 1119); conditions: small-molecule microarray, higher = more signal, called active from +8 up or from −8 down;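 note: probe is the protein aXip251-270 applied at 1 µg/mL to compound-printed slides; binding of probe to printed compounds measured as 667 nm fluorescence plus signal to noise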
[3] = probe aNOTCH3 binding on compound microarray – biochemical, small-molecule microarray, 635/667 nm fluorescence, primary screen (AID 1120); conditions: higher = more signal;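 note: probe is a biotin-tagged antibody raised against NOTCH3 rather than NOTCH3 protein; score merges spot fluorescence near 667 nm with spot signal to noise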
[4] = probe aNOTCH2 binding on compound microarray – biochemical, small-molecule microarray, 635/667 nm fluorescence, primary screen (AID 1121); conditions: higher = more signal;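 note: score merges feature fluorescence read at 667 nm with its signal to noise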
[5] = target: Carbonic anhydrase 2 (Homo sapiens) (UniProt P00918); test: compounds binding carbonic anhydrase 2 – biochemical, small-molecule microarray, Alexa647-labelled CAII, profiling panel (AID 1122); conditions: CAII-A647 binding fluorescence, higher = more signal
[6] = COS7 lysate on small-molecule microarray, probe aHis, 635 nm (AID 1123); conditions: COS7 cell lysate, fluorescence, higher = more signal;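 note: z-score combines 667nm fluorescence intensity with signal-to-noise per printed compound spot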
[7] = probe aLAP1 signal on lysate-treated microarray – cell lysate, small-molecule microarray, COS7 lysate, primary screen (AID 1124); conditions: probe aLAP1, fluorescence, higher = more signal;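 note: lysate comes from COS7 cells expressing LAP1 and is applied at 0.3 µg/mL; score merges spot fluorescence near 667 nm with signal-to-noise over triplicate slides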
[8] = tested on: Sam68 (KHDRBS1); test: compounds binding KHDRBS1 protein – biochemical, small-molecule microarray, 635 nm fluorescence, primary screen (AID 1125); conditions: higher = more signal;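 note: score merges 667 nm channel intensity with signal to noise over triplicate slides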
[9] = tested on: Chordin-like protein 2 (CHRDL2); test: compounds binding chordin-like 2 – biochemical, small-molecule microarray, 635 nm fluorescence, primary screen (AID 1126); conditions: fluorescence 635 nm, higher = more signal;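 note: printed compound slides probed with Chrdl2 protein at 4 µg/mL for 1 h at 4 C; score merges 667 nm emission intensity with signal to noise over three replicate slides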
[10] = target: Concanavalin-A (Canavalia ensiformis) (UniProt P02866); test: compounds binding concanavalin A lectin – biochemical, small-molecule microarray, Alexa647 label, 635 nm, artefact control for SMM control protein annotation, primary screen (AID 1127); conditions: ConA-A647 binding fluorescence, higher = more signal;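 note: z combines 667 nm emission intensity with signal-to-noise across three replicate slides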
[11] = compounds binding Alexa647 anti-His antibody – biochemical, small-molecule microarray, 635 nm fluorescence, artefact control for SMM control protein annotation, primary screen (AID 1128); conditions: higher = more signal;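 note: score merges feature fluorescence with signal-to-noise for each printed compound spot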
[12] = tested on: Human papillomavirus type 1a E7 protein (residues 1-88); test: HPV1a E7 small-molecule binders, primary screen, biochemical, small-molecule microarray, residues 1-88, 635 nm (AID 1129); conditions: small-molecule microarray binding, fluorescence 635 nm; higher = more signal
[13] = target: Focal adhesion kinase 1 (Homo sapiens) (UniProt Q05397); test: PTK2 protein binding on printed compound slides – biochemical, small-molecule microarray, 635/667 nm fluorescence, BSA, DTT, primary screen (AID 1130); conditions: 635 nm fluorescence, higher = more signal;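 note: composite of spot emission at 667 nm and signal to noise over triplicate slides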
[14] = tested on: Fibrinogen (Alexa647-labelled); test: Alexa647-fibrinogen binding to printed small molecules – biochemical, small-molecule microarray, 635/667 nm fluorescence, artefact control for SMM control-protein annotation, profiling panel (AID 1131); conditions: fibrinogen-A647 binding fluorescence, higher = more signal;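 note: z-score merges 667 nm fluorescence with per-spot signal-to-noise over triplicate slides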
[15] = target: Follistatin (Homo sapiens) (UniProt P19883); test: FST protein binding to printed compounds – biochemical, small-molecule microarray, 635/667 nm fluorescence, primary screen (AID 1132); conditions: 635 nm fluorescence, higher = more signal
[16] = target: Fibroblast growth factor 2 (Homo sapiens) (UniProt P09038); test: basic fibroblast growth factor binding to printed compounds – biochemical, small-molecule microarray, 635/667 nm fluorescence, primary screen (AID 1133); conditions: FGF2, fluorescence 635/667, higher = more signal
[17] = JC-1 mitochondrial potential readout, lung cancer cells – cell-based, A549, JC-1 fluorescence, basal, 24 h, 100 nL, profiling panel (AID 1138); conditions: higher = more signal;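 note: A549 lung adenocarcinoma cells under basal conditions with no added stimulus; test concentration not given here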
[18] = tested on: Lefty1; test: Lefty1 protein binding to printed compounds – biochemical, small-molecule microarray, 635/667 nm fluorescence, primary screen (AID 1139); conditions: fluorescence 635/667, higher = more signal
[19] = tested on: wheat germ agglutinin (Triticum aestivum), Alexa647-labelled; test: Alexa647-WGA lectin binding to printed small molecules – biochemical, small-molecule microarray, 635/667 nm fluorescence, artefact control for SMM control-protein annotation, profiling panel (AID 1140); conditions: WGA-A647 binding, 635 nm fluorescence, higher = more signal;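 note: score merges 667 nm feature emission with signal to noise over triplicate slides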
[20] = target: Luciferin 4-monooxygenase (Photinus pyralis) (UniProt P08659); test: inhibition of purified Photinus pyralis luciferase – biochemical, luminescence, purified enzyme, 2006 set, primary screen (AID 1141); conditions: purified firefly luciferase, SteadyGlo luminescence, 30 min; higher = more signal, called active from +8 up or from −8 down;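 note: cell-free assay with purified firefly luciferase at 100 ng per well in PBS; test concentration not given here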
Chain of Luciferin 4-monooxygenase (Photinus pyralis) (P08659 whole entry, looked up): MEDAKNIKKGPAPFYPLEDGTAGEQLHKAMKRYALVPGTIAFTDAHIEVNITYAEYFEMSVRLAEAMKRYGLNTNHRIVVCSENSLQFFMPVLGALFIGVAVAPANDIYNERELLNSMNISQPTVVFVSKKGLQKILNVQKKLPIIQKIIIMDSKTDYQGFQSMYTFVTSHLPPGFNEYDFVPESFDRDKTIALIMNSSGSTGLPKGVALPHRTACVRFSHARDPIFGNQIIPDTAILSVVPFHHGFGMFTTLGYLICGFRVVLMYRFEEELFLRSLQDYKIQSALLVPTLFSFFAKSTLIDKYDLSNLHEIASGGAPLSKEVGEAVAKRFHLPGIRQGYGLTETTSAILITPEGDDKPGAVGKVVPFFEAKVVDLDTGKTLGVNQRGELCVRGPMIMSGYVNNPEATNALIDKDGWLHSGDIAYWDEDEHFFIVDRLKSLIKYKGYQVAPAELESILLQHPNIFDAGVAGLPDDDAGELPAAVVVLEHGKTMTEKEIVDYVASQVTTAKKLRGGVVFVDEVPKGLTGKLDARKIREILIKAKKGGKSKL

Chain of Fibroblast growth factor 2 (Homo sapiens) (P09038 whole entry, looked up): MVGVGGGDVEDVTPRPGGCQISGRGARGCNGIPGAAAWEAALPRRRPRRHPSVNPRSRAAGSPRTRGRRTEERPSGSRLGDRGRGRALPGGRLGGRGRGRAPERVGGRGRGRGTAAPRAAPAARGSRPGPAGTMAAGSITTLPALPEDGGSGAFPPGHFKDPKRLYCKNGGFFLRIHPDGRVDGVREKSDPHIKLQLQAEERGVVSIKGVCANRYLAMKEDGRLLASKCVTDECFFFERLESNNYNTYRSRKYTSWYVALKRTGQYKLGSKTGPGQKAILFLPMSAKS
Chain of Follistatin (Homo sapiens) (P19883 whole entry, looked up): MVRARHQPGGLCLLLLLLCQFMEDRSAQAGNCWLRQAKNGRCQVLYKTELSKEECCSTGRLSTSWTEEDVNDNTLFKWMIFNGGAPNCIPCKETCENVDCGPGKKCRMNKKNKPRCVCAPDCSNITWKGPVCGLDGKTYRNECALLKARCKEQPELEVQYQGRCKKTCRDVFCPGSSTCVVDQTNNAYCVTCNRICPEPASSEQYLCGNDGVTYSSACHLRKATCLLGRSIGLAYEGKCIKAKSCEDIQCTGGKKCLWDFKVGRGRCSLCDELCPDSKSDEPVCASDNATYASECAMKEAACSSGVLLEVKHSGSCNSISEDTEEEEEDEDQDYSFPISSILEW
Chain of Albumin (Bos taurus) (P02769 whole entry, looked up): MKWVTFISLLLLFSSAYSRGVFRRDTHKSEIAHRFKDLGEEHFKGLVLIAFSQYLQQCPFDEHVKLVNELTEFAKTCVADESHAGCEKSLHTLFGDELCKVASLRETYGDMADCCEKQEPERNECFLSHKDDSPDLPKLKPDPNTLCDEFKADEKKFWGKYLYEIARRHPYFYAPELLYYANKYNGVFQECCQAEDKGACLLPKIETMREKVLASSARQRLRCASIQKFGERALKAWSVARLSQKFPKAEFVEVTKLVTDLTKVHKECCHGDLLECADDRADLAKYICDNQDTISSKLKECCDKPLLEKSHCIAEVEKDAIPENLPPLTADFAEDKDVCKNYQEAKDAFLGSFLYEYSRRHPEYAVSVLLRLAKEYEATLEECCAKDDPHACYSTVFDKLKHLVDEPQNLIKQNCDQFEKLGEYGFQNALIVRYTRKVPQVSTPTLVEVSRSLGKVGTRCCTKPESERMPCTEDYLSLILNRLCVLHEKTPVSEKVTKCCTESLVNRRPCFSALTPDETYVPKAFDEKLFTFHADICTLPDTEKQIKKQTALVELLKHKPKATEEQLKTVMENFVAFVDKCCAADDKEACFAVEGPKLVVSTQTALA
Chain of Concanavalin-A (Canavalia ensiformis) (P02866 whole entry, looked up): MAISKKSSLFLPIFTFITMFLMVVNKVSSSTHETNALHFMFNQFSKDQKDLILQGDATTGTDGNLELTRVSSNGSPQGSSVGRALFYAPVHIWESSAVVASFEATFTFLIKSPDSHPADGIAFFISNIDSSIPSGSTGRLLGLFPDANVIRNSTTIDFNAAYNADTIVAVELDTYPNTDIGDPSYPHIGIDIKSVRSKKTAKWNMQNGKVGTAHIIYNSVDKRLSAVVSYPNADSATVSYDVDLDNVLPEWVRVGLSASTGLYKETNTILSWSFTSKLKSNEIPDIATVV
Chain of Focal adhesion kinase 1 (Homo sapiens) (Q05397 whole entry, looked up): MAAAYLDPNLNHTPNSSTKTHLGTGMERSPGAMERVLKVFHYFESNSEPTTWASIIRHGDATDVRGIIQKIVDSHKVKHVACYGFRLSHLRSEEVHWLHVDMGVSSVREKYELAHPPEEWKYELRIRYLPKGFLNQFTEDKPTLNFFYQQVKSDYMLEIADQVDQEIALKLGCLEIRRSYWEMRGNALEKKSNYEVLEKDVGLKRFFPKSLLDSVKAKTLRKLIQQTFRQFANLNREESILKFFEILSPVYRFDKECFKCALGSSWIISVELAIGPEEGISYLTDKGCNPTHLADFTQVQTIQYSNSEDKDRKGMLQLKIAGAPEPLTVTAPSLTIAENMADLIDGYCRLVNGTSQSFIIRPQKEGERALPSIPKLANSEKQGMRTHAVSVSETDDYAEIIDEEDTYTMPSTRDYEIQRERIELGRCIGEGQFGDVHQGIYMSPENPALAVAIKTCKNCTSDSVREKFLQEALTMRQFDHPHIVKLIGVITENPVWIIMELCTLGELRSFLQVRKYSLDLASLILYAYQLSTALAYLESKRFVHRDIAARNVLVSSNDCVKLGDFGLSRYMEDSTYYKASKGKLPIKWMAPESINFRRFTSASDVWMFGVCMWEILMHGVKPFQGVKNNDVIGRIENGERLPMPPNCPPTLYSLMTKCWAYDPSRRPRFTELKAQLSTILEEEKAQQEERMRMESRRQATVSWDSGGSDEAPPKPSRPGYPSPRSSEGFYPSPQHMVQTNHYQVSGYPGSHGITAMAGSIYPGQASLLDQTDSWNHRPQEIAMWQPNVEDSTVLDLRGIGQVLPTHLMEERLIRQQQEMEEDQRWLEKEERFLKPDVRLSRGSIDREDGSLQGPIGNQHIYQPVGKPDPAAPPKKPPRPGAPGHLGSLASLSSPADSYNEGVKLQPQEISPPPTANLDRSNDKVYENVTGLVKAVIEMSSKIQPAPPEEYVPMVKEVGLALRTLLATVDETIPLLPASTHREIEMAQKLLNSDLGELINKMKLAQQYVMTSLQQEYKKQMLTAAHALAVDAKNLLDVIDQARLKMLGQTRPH

Row | Structure (SMILES) | composite z-score [1] | composite Z-score [2] | composite z-score [3] | composite z-score [4] | composite z-score [5] | composite z-score [6] | composite z-score [7] | composite z-score [8] | composite z-score [9] | composite z-score [10] | composite z-score [11] | composite z-score [12] | composite z-score [13] | composite z-score [14] | composite z-score [15] | composite z-score [16] | z-score [17] | composite z-score [18] | composite z-score [19] | z-score [20]
1 | O=C1[C@@]23C=C(Br)[C@H](C[C@@H]2COC3)[C@]12CO2 | -0.742 | -0.222 (inactive) | -0.0187 | -0.0176 | -0.762 | 0.638 | -0.447 | -2.61 | -0.323 | -1.79 | -2.07 | -3.63 | 0.406 | -2.79 | -0.362 | -0.829 | -0.096 | -0.921 | -2.06 | -0.0914 (inactive)
2 | CC(C)[Si](C#CCCCC#N)(O[C@H](c1ccccc1)c1cn(Cc2cccc(Cl)c2)nn1)C(C)C | 0.588 | 1.02 (inactive) | 0.0871 | -0.11 | 0.442 | 0.79 | -0.192 | 1.3 | 0.841 | 0.0848 | 0.822 | 0.953 | -0.213 | 0.902 | 1.13 | 0.955 | 5.27 | 0.764 | 0.276 | -0.513 (inactive)
3 | CC1CC/C=C\[C@H]2OC34C=CCN(c5ccc6ccccc6c5)C(=O)[C@H]3N(CCO)C(=O)[C@@H]4C2C(=O)O1 (stereo not given in full) | 0.653 | 0.0214 (inactive) | -0.19 | -0.0903 | 0.829 | 0.275 | 0.758 | 0.0573 | -0.628 | -1.12 | -0.9 | -0.898 | -0.645 | -0.0601 | -0.839 | -0.467 | -0.245 | -0.708 | 1.03 | 0.288 (inactive)
4 | COc1ccc([Si](C)(C)[C@H]2[C@H](CCn3cc([C@H](O)c4ccccc4)nn3)O[C@@]3(C(=O)N(C)c4ccccc43)[C@@H]2C)cc1 | 0.179 | 0.235 (inactive) | -0.0057 | -0.0485 | 0.509 | 0.476 | -0.116 | 0.106 | -0.544 | -0.454 | -0.0799 | 0.0391 | 0.254 | -1.37 | 0.862 | 0.322 | 1.65 | 1.23 | -0.0898 | -0.0548 (inactive)
5 | COc1cc(CO)cc(I)c1O[C@H]1C=C(C(=O)NCCO)C[C@@H](N(C(=O)c2cc3ccccc3oc2=O)C2CCCCCC2)[C@@H]1O | 0.179 | -0.161 (inactive) | 0.0084 | -0.0282 | -0.177 | -0.149 | 0.0826 | 0.0348 | 0.13 | 0.66 | 0.0786 | -0.832 | -0.314 | 0.138 | 0.625 | 1.32 | -1.79 | 0.803 | 0.972 | 0.93 (inactive)
6 | C=CCOC(=O)[C@H]1[C@@H]2C(=O)O[C@@H](c3ccccc3)[C@@H](c3ccccc3)N2[C@@H](c2ccc(OCCOC(=O)[C@H]3C[C@H]4C(=O)N[C@@H](CCCCN(C)C)C(=O)N4[C@H]3c3cccc(OCCO)c3)cc2)[C@]12C(=O)Nc1ccc(I)cc12 | -0.427 | 0.715 (inactive) | 0.0306 | -0.154 | 0.228 | 0.986 | -0.0143 | 1.3 | 1.39 | 1.12 | 0.977 | 1.18 | 0.205 | 0.571 | 1.35 | 1.36 | -1.66 | 1.6 | 0.705 | -0.49 (inactive)
7 | O=C(NCCN1CCOCC1)[C@@H]1c2ccccc2C(=O)N(Cc2cc(C(F)(F)F)cc(C(F)(F)F)c2)[C@H]1c1ccc(CO)cc1 | -0.32 | -0.253 (inactive) | -0.292 | -0.101 | 0.699 | 1.61 | 0.501 | 0.687 | -1.67 | 0.412 | 0.537 | -0.137 | 0.31 | -0.487 | -0.48 | -0.879 | 2.57 | -0.75 | 0.4 | -0.372 (inactive)
8 | COC(=O)[C@@]1(Cc2ccccc2)[C@H]2c3cc(C(=O)N(C)C)n(Cc4ccc(OC)c(OC)c4)c3C[C@H]2CN1C(=O)c1ccccc1 | 0.864 | 0.0388 (inactive) | 0.775 | 0.318 | 0.467 | 3.07 | 0.463 | 1.29 | -0.78 | 0.829 | 1.81 | 1.27 | 0.561 | 1.01 | 0.385 | -0.588 | 0.134 | 0.0922 | 0.995 | 1.29 (inactive)
9 | O=C1OCCC/C=C\[C@H]2OC34C=CCN(c5ccc6ccccc6c5)C(=O)[C@H]3N(CCCCCO)C(=O)[C@@H]4C12 (stereo not given in full) | -0.152 | 0.328 (inactive) | -0.295 | -0.182 | 0.828 | -1.92 | -0.289 | -1.63 | -0.654 | -0.328 | -0.268 | -1.62 | -0.24 | -0.582 | -0.472 | -1.06 | -0.168 | -0.343 | -0.753 | 0.118 (inactive)
10 | NCCCCCNC(=O)[C@H]1C[C@H]2C(=O)N3CCC[C@H]3C(=O)N2[C@H]1c1ccc(O)cc1 | 0.851 | 1.56 (inactive) | 0.489 | -0.0024 | 0.445 | 0.676 | 0.0612 | 1.33 | 0.464 | 1.17 | 0.695 | 1.15 | 0.223 | 0.894 | 1.34 | 1.35 | -0.373 | 1.1 | 0.781 | -0.462 (inactive)
